HCMV inh: inhibitors of human cytomegalovirus | HFF cells, HCMV-luciferase reporter, 72 h; hits give low values | activity change, negative = inhibition, % at 57.5 µM | hit rate 4.5% among 410,000; in the data active = activity change below about -60%; inconclusive = no clear call, values can overlap the other calls; inactive = above about -39%
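Human foreskin fibroblasts infected with luciferase-reporter HCMV at MOI 1 PFU/cell, compounds at two doses. Luciferase measured 72 h post infection; normalized to buffer-only basal and Salinomycin (10uM) controls.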
Pf growth 96h: inhibits malaria parasite growth, 96 h; P. falciparum luciferase reporter growth, 96 h; Potency, µM (highest dose often 28.7 µM), for inactives: at the top dose activity change, negative = inhibition, usual class: inhibitors; hit rate 6.9% among 320,000; also: potency is read from the fitted curve at half-maximal effect
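Compounds incubated with erythrocytes infected by luciferase-expressing P. falciparum (2% hematocrit, 0.05% parasitemia final) for 96 hours, 37 C in 5% CO2. Growth inhibition scored as decreased luciferase luminescence.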
Pf growth 48h: P. falciparum growth inhibition at 48 hours (one generation). P. falciparum luciferase growth in erythrocytes, 48 h. Potency, µM (doses to about 28.7 µM), without a hit: at the top dose activity change, negative = inhibition, hits mostly inhibitors. hit rate 5.9% among 310,000. AID 504832; also: potency is read from the fitted curve at half-maximal effect
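A one-generation exposure of luciferase-tagged malaria parasites in RPMI 1640/Albumax erythrocyte culture, 37 C and 5% CO2. Inhibition is inferred from decreased luminescence after adding detection reagent.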
HCV inh: blocks hepatitis C virus | Huh7.5.1 HCVcc-Cre infection, luciferase reporter, 44 h | Potency, µM (doses to about 41.8 µM), inactives show at the top dose activity change, negative = inhibition, most hits filed as inhibitors | hit rate 3.4% among 340,000 | AID 651820; also: potency is read from the fitted curve at half-maximal effect
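Cells seeded at 1,000/well and cultured 4 h, then compounds added followed by HCVcc-Cre virus (~0.5 moi). After 44 h further culture, luciferase substrate was added, plates held 15 min at room temperature, and luminescence read for 15 sec.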
Active calls of the source: *; i = inactive; ? = inconclusive; · = no result shown; [ ] = dose if it differs, or a comment. A selection: hits, their analogues and other compounds. The true share with any hit is near 13%. Unless noted, calls follow the shape of the dose curve; as a rule, active = well fitted inhibition curve with a large enough effect; inconclusive = small, poorly fitted or top-dose-only effect, or another doubt; inactive = no such curve, though single readings can be large or run the other way. % is scaled to controls: 0 for no effect and ±100 for the full control effect.

SMILES	HCMV inh	Pf growth 96h	Pf growth 48h	HCV inh
Cc1cc(=O)[nH]c(NN)n1	-8	9.3µM*	?	3%
COc1ccc2c(C)nc(Nc3nc(C)c(C)c(=O)[nH]3)nc2c1	-102*	?	89%	?
CCNc1cc(N2CCCC2)ccc1[N+](=O)[O-]	-14	?	15%	?
CCOc1ccc(N=C2NN=C(c3cc(C)n(CC4CCCO4)c3C)CS2)cc1 (stereo unspecified)	-4	2.1µM*	?	?
O=C(O)c1ccc2c(c1)C(=O)N(c1nccs1)C2=O	-31	7%	3.3µM*	12%
Cc1c(C(=O)Nc2ccc(F)c(F)c2)oc2ccc(S(=O)(=O)N3CCCCC3)cc12	-20	·	13µM*	6.3µM*
Cc1nn(-c2ccccn2)c2nc(-c3cccs3)cc(C(=O)NCc3ccco3)c12	-37	10µM*	·	35µM*
Cn1cc([N+](=O)[O-])c(C(=O)Nc2ccn(Cc3c(F)c(F)cc(F)c3F)n2)n1	-92*	·	26%	?
COc1cccc(CC2(CO)CCCN(Cc3ccc4c(c3)OCCO4)C2)c1 (stereo unspecified)	-3	10µM*	-36%	-25%
CCOc1ccc(-c2nc(CSCC(=O)NC3CC3)c(C)o2)cc1	?	23%	13µM*	-26%
COc1ccc(NC(=O)CN2CCCN(S(=O)(=O)c3ccc(Br)cc3)CC2)c(OC)c1	-12	·	·	·
Cc1ccc(Cn2c(=O)n(Cc3ccccc3Cl)c(=O)c3ccccc32)cc1	-3	·	·	·
Cc1ncc(CO)c(/C=N/N=C/c2ccccc2O)c1O	85	-8%	?	0%
CCO[C@H]1OC(C(=O)N2CCN(Cc3ccc4c(c3)OCO4)CC2)=C[C@@H](c2ccc(C(F)(F)F)cc2)[C@@H]1CCCO	-12	1.5µM*	?	?
CCOC(=O)C1CCN(C2=NC(=O)/C(=C/c3ccc(Cl)cc3)S2)CC1	-10	-7%	1%[0.00184 µM]	11%
COc1ccc(C(=O)N/N=C/c2ccc(N(C)c3ccccc3)cc2)cc1	-37	·	·	7.1µM*
O=c1cnnc(N/N=C/c2ccccn2)[nH]1	-32	?	?	6.3µM*
CCc1cc2cccc(C)c2nc1SCC(=O)N1CCN(C(=O)c2ccco2)CC1	?	16%	-4%	?
CSc1ccc(CCNC(=O)C(C)n2nc(C)c3sc4ccccc4c3c2=O)cc1 (stereo unspecified)	-26	·	·	·
O=C(COc1ccc(Cl)cc1)NCc1nnc(SCC(=O)Nc2ccc(F)cc2F)o1	-28	-25%	23%	15%
Cc1ccc(NC(=O)OCCN2CCN(S(=O)(=O)c3ccc(C)cc3)CCC2=O)cc1	-22	?	0%	-6%[8.37 µM]
COc1cccc(Nc2cc3c(cn2)cc(-c2cccc(C(F)(F)F)c2)n3C)c1	-80*	·	·	·
CCOc1ccc(C2=Nn3c(nnc3-c3ccccc3OC)SC2)cc1	-94*	?	13µM*	?
Cc1ccc(-c2nc3sccn3c2Nc2ccc(C)c(C)c2)cc1	90	·	·	·
CCOC(=O)c1ccc(NC(=O)c2nc[nH]c2C(=O)N2CCc3ccccc3C2)cc1	6	?	?	6%
SMILES	HCMV inh	Pf growth 96h	Pf growth 48h	HCV inh
Cc1cccc(COc2ccccc2C(=O)N(C)CC(=O)Nc2cccc(F)c2)c1	-5	4.1µM*	?	?
Nc1c(S(=O)(=O)c2cccs2)c2nc3ccccc3nc2n1Cc1cccs1	·	8.3µM*	?	-9%
COc1ccccc1NS(=O)(=O)c1cc(NC(=O)c2ccccc2F)ccc1N1CCOCC1	6	9.3µM*	0%	?
N#Cc1ccc(C(c2nnnn2C2CCCC2)N2CCC(Cc3ccccc3)CC2)cc1 (stereo unspecified)	-91*	143%	4.7µM*	-2%
O=C(c1cc2nc(-c3ccccc3)cc(-c3ccccc3)n2n1)N1CCCC1	1	24%	16%	?
Cc1cc(C)c2c(NC(=O)c3ccccc3Cl)c(C(=O)NCc3ccc(Cl)cc3)sc2n1	-38	·	·	·
COC(=O)[C@]12CCCCC=C1N(CCc1ccc(OC)c(OC)c1)C(=O)[C@H](CC(=O)NCc1cccs1)C2	35	·	·	·
COc1ccc(OCC(=O)OCc2cc(=O)n3cc(C)sc3n2)cc1	3	·	·	·
CCc1nn2c(-c3ccco3)ccnc2c1-c1ccccc1	8	·	·	·
COc1cc2c(cc1OC)CN(Cc1cc(OC)c3c(c1)OCO3)CC2	-12	?	?	15%
CN1CCN(c2nc(N3CCN(c4ccccc4)CC3)ncc2F)CC1	-29	·	-5%	6.3µM*
Cc1ccccc1OCC(=O)NCC(c1ccc(Cl)cc1)N1CCCCC1 (stereo unspecified)	-17	·	·	·
Cc1ccc(Cl)cc1-c1cc(C(=O)N2CCc3ccccc3C2)[nH]n1	-98*	·	·	·
Cc1nc(NCc2ccccn2)c2c3c(sc2n1)CCCC3	-17	?	?	22µM*
CC1CN(C(=O)c2ccccc2OCc2ccc(Cl)cc2Cl)CC(C)O1 (stereo unspecified)	?	?	?	14µM*
COc1ccc(CNC(=O)OCCN2CCN(S(=O)(=O)c3ccc(C)cc3)CCC2=O)cc1	-65*	?	0%	-2%
CSc1ccc(CCNc2ncnc3onc(C)c23)cc1	-65*	·	·	·
CC(=O)Nc1ccc(NC(=O)c2ccc(COc3ccc(C)cc3)o2)cc1	129	9.3µM*	0%	-7%
COc1ccccc1NC(=O)Cn1cnc2sc(C)c(S(=O)(=O)N3CCCCC3)c2c1=O	?	0.52µM*	-22%	?
COc1ccc(NC(=O)c2ccc3c(=O)n(-c4ccc(OC)cc4OC)c(=S)[nH]c3c2)cc1	-33	-4%	?	?
COc1ccc(C(=O)NNC(=S)NC(=O)c2ccc(Cl)cc2)cc1	-15	·	·	?
Cc1cc2oc(C(=O)Nc3sc4c(c3C(=O)NCc3ccccc3)CCCC4)cc(=O)c2cc1C	5	·	·	·
CC(C)Oc1ccc(C(=O)Nc2ccc3c(c2)CCCN3C(=O)c2cccs2)cc1	-89*	·	·	·
O=C(NCc1ccco1)c1sc2cc(Cl)ccc2c1Cl	26	i	18%	?
O=C(NC1CCCCC1)C(c1ccccc1)N1CCOCC1 (stereo unspecified)	-8	24%	2%	8%
Cc1cn(CC(=O)NCCCc2ccccc2)c(=O)[nH]c1=O	24	·	·	2.8µM*
CN(C)CCCC1Sc2ccccc2Sc2ccccc21 (stereo unspecified)	-8	·	·	16µM*
